{"source": "PubChem BioAssay (NCATS)", "key": {"[1]": {"conditions": "Ebola virus entry assay, green fluorescence channel"}, "[2]": {"conditions": "Ebola virus entry assay, blue channel fluorescence"}, "[3]": {"conditions": "Ebola virus entry assay, ratio channel"}, "[4]": {"conditions": "Ebola virus entry assay, reporter ratio channel; Channel type: primary"}}, "note": "Unmarked numbers belong to inactive results. For some of these results: Measured potencies and affinities stand elsewhere. Active and inactive are the calls of the source. No rule for the calls is given here. For efficacy in this document: 0% is about no effect.", "data": [{"compound": "CSc1ccc(/C=C2/C(C)=C(CC(=O)O)c3cc(F)ccc32)cc1", "values": [{"measurement": "efficacy", "setting": "[1]", "result": 33.8, "unit": "%"}, {"measurement": "outcome", "setting": "[2]", "result": "inactive"}, {"measurement": "outcome", "setting": "[3]", "result": "inactive"}, {"measurement": "outcome", "setting": "[4]", "result": "inactive"}]}, {"compound": "CN(C)CCOC1=Cc2ccccc2Sc2ccc(Cl)cc21", "values": [{"measurement": "efficacy", "setting": "[1]", "result": 46.9, "unit": "%"}, {"measurement": "AC50", "setting": "[2]", "result": "15.8 µM (active)"}, {"measurement": "AC50", "setting": "[3]", "result": "12.6 µM (active)"}, {"measurement": "AC50", "setting": "[4]", "result": "12.6 µM (active)"}]}, {"compound": "CCCCNc1ccc(C(=O)OCCN(CC)CC)cc1", "values": [{"measurement": "efficacy", "setting": "[1]", "result": 87.1, "unit": "%"}, {"measurement": "AC50", "setting": "[2]", "result": "39.8 µM (active)"}, {"measurement": "AC50", "setting": "[3]", "result": "22.4 µM (active)"}, {"measurement": "AC50", "setting": "[4]", "result": "22.4 µM (active)"}]}, {"compound": "CCOC(=O)COc1ccc2c(C)c(CCN(CC)CC)c(=O)oc2c1Cl", "values": [{"measurement": "efficacy", "setting": "[1]", "result": 158, "unit": "%"}, {"measurement": "AC50", "setting": "[2]", "result": "28.2 µM (active)"}, {"measurement": "AC50", "setting": "[3]", "result": "25.1 µM (active)"}, {"measurement": "AC50", "setting": "[4]", "result": "25.1 µM (active)"}]}, {"compound": "Nc1c2c(nc3c1CCC3)CCCC2", "values": [{"measurement": "efficacy", "setting": "[1]", "result": 42.2, "unit": "%"}, {"measurement": "AC50", "setting": "[2]", "result": "28.2 µM (active)"}, {"measurement": "outcome", "setting": "[3]", "result": "inactive"}, {"measurement": "AC50", "setting": "[4]", "result": "31.6 µM (active)"}]}, {"compound": "CN(C)CCOc1ccccc1Cc1ccccc1", "values": [{"measurement": "efficacy", "setting": "[1]", "result": 74.8, "unit": "%"}, {"measurement": "AC50", "setting": "[2]", "result": "3.55 µM (active)"}, {"measurement": "AC50", "setting": "[3]", "result": "3.16 µM (active)"}, {"measurement": "AC50", "setting": "[4]", "result": "3.16 µM (active)"}]}, {"compound": "CC(=O)NC(Cc1ccccc1)C(=O)O", "note": "(configuration not stated)", "values": [{"measurement": "efficacy", "setting": "[1]", "result": 29.9, "unit": "%"}, {"measurement": "outcome", "setting": "[2]", "result": "inactive"}, {"measurement": "outcome", "setting": "[3]", "result": "inactive"}, {"measurement": "outcome", "setting": "[4]", "result": "inactive"}]}, {"compound": "CCCCC1C(=O)N(c2ccccc2)N(c2ccc(O)cc2)C1=O", "note": "(configuration not stated)", "values": [{"measurement": "efficacy", "setting": "[1]", "result": 73.1, "unit": "%"}, {"measurement": "AC50", "setting": "[2]", "result": "28.2 µM (active)"}, {"measurement": "outcome", "setting": "[3]", "result": "inactive"}, {"measurement": "AC50", "setting": "[4]", "result": "39.8 µM (active)"}]}, {"compound": "OCCN1CCN(CCCN2c3ccccc3C=Cc3ccccc32)CC1", "values": [{"measurement": "efficacy", "setting": "[1]", "result": 49.7, "unit": "%"}, {"measurement": "AC50", "setting": "[2]", "result": "14.1 µM (active)"}, {"measurement": "AC50", "setting": "[3]", "result": "14.1 µM (active)"}, {"measurement": "AC50", "setting": "[4]", "result": "14.1 µM (active)"}]}, {"compound": "CCCCOc1ccc(OCCCN2CCOCC2)cc1", "values": [{"measurement": "efficacy", "setting": "[1]", "result": 94.1, "unit": "%"}, {"measurement": "AC50", "setting": "[2]", "result": "25.1 µM (active)"}, {"measurement": "AC50", "setting": "[3]", "result": "22.4 µM (active)"}, {"measurement": "AC50", "setting": "[4]", "result": "22.4 µM (active)"}]}, {"compound": "C[C@@H](CN(C)C)CN1c2ccccc2Sc2ccccc21", "values": [{"measurement": "efficacy", "setting": "[1]", "result": 66.9, "unit": "%"}, {"measurement": "AC50", "setting": "[2]", "result": "8.91 µM (active)"}, {"measurement": "AC50", "setting": "[3]", "result": "10 µM (active)"}, {"measurement": "AC50", "setting": "[4]", "result": "10 µM (active)"}]}, {"compound": "CC(=O)c1ccc2c(c1)N(CCCN(C)C)c1ccccc1S2", "values": [{"measurement": "efficacy", "setting": "[1]", "result": 87, "unit": "%"}, {"measurement": "AC50", "setting": "[2]", "result": "12.6 µM (active)"}, {"measurement": "AC50", "setting": "[3]", "result": "12.6 µM (active)"}, {"measurement": "AC50", "setting": "[4]", "result": "12.6 µM (active)"}]}, {"compound": "O=C1NCN(c2ccccc2)C12CCN(CCCC(c1ccc(F)cc1)c1ccc(F)cc1)CC2", "values": [{"measurement": "efficacy", "setting": "[1]", "result": 83.4, "unit": "%"}, {"measurement": "AC50", "setting": "[2]", "result": "1.41 µM (active)"}, {"measurement": "AC50", "setting": "[3]", "result": "1.26 µM (active)"}, {"measurement": "AC50", "setting": "[4]", "result": "1.26 µM (active)"}]}]}
